Assay [1] is described as follows: AP1 Signaling Pathway (AID 357).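 Further: ME-180 reporter cells stimulated with EGF at its EC50 level; on the % scale 0 is the no-effect control and ±100 the full control effect.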 As to conditions: ME-180 AP-1-bla reporter, EGF-induced, beta-lactamase ratio, 5 h; series mostly up to 17.2 µM. The procedure, abridged:
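A ratiometric CCF4 readout (405 nm excitation; 460 and 530 nm emission) quantified AP-1-driven beta-lactamase in ME-180 cells after 5 h with compound and EC50 EGF; AC50 values were derived for activators and inhibitors.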

Assay [2] addresses Cytochrome P450 1A2 (Homo sapiens) (UniProt P05177). The experiment in a line: p450-cyp1a2 (AID 410; calls by dose curve; further: potency means the concentration at half of the fitted maximal effect;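 on activity change, negative = inhibition: -100% = full effect of reference inhibitor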). As to conditions: recombinant CYP1A2, luciferin-ME demethylation, luminescence; series mostly up to 25.6 µM. An outline of the steps:
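Luminescent demethylation readout: Luciferin-ME (100uM, equal to Km) turned over by 20nM CYP1A2 for 60 min at room temperature after NADPH regeneration addition, following 10 min compound preincubation. Normalization used 57 uM furafylline as full inhibition.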

The nature of assay [3]: NFAT Signaling Pathway (AID 444).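 Further: carbachol stimulus at about its EC50 of 1 µM final; on the % scale 0 is the no-effect control and ±100 the full control effect.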 As to conditions: Jurkat NFAT-bla M1, carbachol, beta-lactamase ratio, 5 h. The procedure, abridged: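 Jurkat cells with NFAT-driven β-lactamase reporter and co-expressed M1 receptor, stimulated with carbachol (final 1 uM, ~EC50), compound titration, 5 h at 37 °C. CCF4 loaded 1 h at RT; 460/530 nm ratio gave %activity and AC50.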
Assay [4] can be described thus: Stat Signaling Pathway (AID 446).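 Further: ME-180 cervical cancer cells given 40 pM IL-6 alongside compound; SIE-controlled beta-lactamase reporter measured as 460/530 nm FRET emission ratio; on the % scale 0 is the no-effect control and ±100 the full control effect.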 As to conditions: ME-180 (cervical carcinoma) SIE beta-lactamase reporter, IL-6 stimulated, 5 h; series mostly up to 17.2 µM. An outline of the steps:
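Emission at 460 and 530 nm (excitation 405 nm) reports SIE-controlled beta-lactamase in ME-180 cells. Cells received compound with 40 pM IL-6 for 5 hrs at 37 C; data scaled between 300 pM IL-6 and 125 nM JAK-inhibitor controls.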

Assay [5] addresses Glucocorticoid receptor (Homo sapiens) (UniProt P04150). The experiment in a line: GR-GFP Redistribution (AID 450;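 active means compounds whose dose series gives a full or clear partial fitted curve of increased nuclear translocation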; further: potency means the concentration at half of the fitted maximal effect). As to conditions: U2OS GR-GFP nuclear translocation, laser cytometry, 2 h.
Assay [6] shares this target. Briefly: GR-EFC Redistribution (AID 451; calls by dose curve; further: potency means the concentration at half of the fitted maximal effect). As to conditions: CHO-K1 GR-EFC translocation, beta-gal luminescence, 2 h. An outline of the steps:
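CHO-K1 cells expressing nuclear EA and GR-ED fragments of b-gal; compounds titrated up to 46 uM final, 2 h at 37 C. GR nuclear translocation read as complemented b-gal luminescence after 1 h RT detection.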

The target of assay [7] is Mitogen-activated protein kinase 10 (Mus musculus) (UniProt Q61831). The experiment in a line: JNK3 AlphaScreen Assay (AID 530).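 Further: kinase came from lysate of stimulated human HepG2 cells; signal reports phosphorylation of biotinylated GST-cJun 1-79 at Ser73 with 10 µM ATP; on the % scale 0 is the no-effect control and ±100 the full control effect.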 As to conditions: JNK3 lysate, c-Jun phosphorylation; series mostly up to 57.1 µM. The procedure, abridged: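 Activity was read by AlphaScreen after JNK3-containing HepG2 lysate (cytokine pre-activated) phosphorylated biotinylated GST-cJun with 10 uM ATP at room temperature. Phospho-Ser73 cJun antibody with Protein-A acceptor beads provided detection.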
(Bead proximity is the source of the signal in Alpha formats.)

The target of assay [8] is 3',5'-cyclic-AMP phosphodiesterase 4B (Homo sapiens) (UniProt Q07343). Briefly: qHTS Assay for Inhibitors of PDE-IV (AID 607; active means well fitted activation curve with a large enough effect in the main read-out, with a control signal flat, not every such curve was filed as active; further: % of control where 0% means no effect). As to conditions: HEK293 ACTOne CNG channel cells, membrane potential fluorescence; series mostly up to 22.9 µM. The procedure, abridged:
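The readout is membrane depolarisation from a cAMP-sensing CNG channel, detected with a potential dye at ex 535/em 590. Cells were HEK293-derived (endogenous PDE-IV) at 1000 cells/well, titrated up to 22.9 uM final.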
Background: qHTS replaces the single test concentration by a dilution series.

Assay [9] is described as follows: qHTS Assay for Lipid Storage Modulators (AID 1519; calls by dose curve). As to conditions: Drosophila S3 cells, BODIPY lipid droplet/cell ratio, laser cytometry, cells loaded with oleic acid. An outline of the steps: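 Cells seeded at 5,000 per well were treated with compounds over a concentration series and loaded with oleic acid (400 uM, as added). Lipid droplet fluorescence (488 nm excitation, 500-530 nm channel) was read by laser-scanning cytometry and normalized to 20 uM Triacsin C.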

In assay [10] the target is Ubiquitin carboxyl-terminal hydrolase 1 (Homo sapiens) (UniProt O94782). Briefly: Inhibitors of USP1/UAF1: Pilot qHTS (AID 504865; active means well fitted curve in the direction sought with a large enough effect; an effect the other way counts as inactive or inconclusive;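 further: rhodamine fluorescence freed from ubiquitin-rhodamine substrate followed over time; top concentration of the series differs between compounds; on the % scale 0 is the no-effect control and ±100 the full control effect; nearly all actives have a fitted effect of over 35% in size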). As to conditions: purified USP1/UAF1, Ub-rhodamine cleavage fluorescence; series mostly up to 114 µM. The procedure, abridged: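 Kinetic fluorescence assay: 1nM USP1/UAF1, 15 min compound preincubation, then 150nM Ub-Rho; 480/540 nm.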
In assay [11] the target is Luciferin 4-monooxygenase (Photinus pyralis) (UniProt P08659). The experiment in a line: Biochemical firefly luciferase enzyme assay for NPC (AID 624030; active means well fitted curve in the direction sought with a large enough effect; an effect the other way counts as inactive or inconclusive;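 further: purified P. pyralis luciferase at 10 nM with luciferin and ATP substrate; 0% = DMSO and -100% = full luciferase inhibition by PTC124 control; nearly all actives have a fitted effect of over 70% in size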). As to conditions: purified P. pyralis luciferase, luminescence, 5 min; series mostly up to 58.6 µM. An outline of the steps:
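Purified P. pyralis luciferase at 10 nM in 50 mM Tris Acetate (final), luminescence read within 5 minutes of enzyme addition to compounds. Activity normalised to PTC124 versus DMSO; concentration-response curves classed by r2, magnitude and activity.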

Assay [12] can be described thus: S16 Schwann cell PMP22 intronic element firefly luciferase assay (AID 624032; active means well fitted curve in the direction sought with a large enough effect; an effect the other way counts as inactive or inconclusive;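 further: plate controls were DMSO for no effect and PTC124 positive control mean for full effect; nearly all actives have a fitted effect of over 30% in size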). As to conditions: S16 rat Schwann cells, PMP22 element FLuc, 24 h; series mostly up to 57.5 µM. An outline of the steps: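 Rat S16 Schwann cells stably carrying firefly luciferase driven by a PMP22 intronic element, in 10% FBS, treated 24 h at 37 C. ONE-Glo luminescence normalized to PTC124 control and DMSO (0%); curves classed by r2, magnitude and activity.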

Assay [13] in a line: qHTS profiling for inhibitors of Plasmodium falciparum proliferation (AID 504749; active means well fitted curve in the direction sought with a large enough effect; an effect the other way counts as inactive or inconclusive;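 further: 0% = DMSO vehicle and full inhibition = artemisinin control; nearly all actives have a fitted effect of over 60% in size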). As to conditions: P. falciparum in erythrocytes, SYBR Green DNA, 72 h, at 12.8 µM (top of the series). An outline of the steps:
(§1)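 Each compound contacts P. falciparum-infected red blood cells for 72 h at 37 C; lysis buffer (Tris, EDTA, saponin, Triton X, SYBR Green I) is added and fluorescence measured next morning; values normalized to controls.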

The subject of another assay is C2A. Described as above. As to conditions: P. falciparum in erythrocytes, SYBR Green DNA, 72 h; series mostly up to 28.7 µM. The procedure, abridged: as §1
A further assay relates to CP185. The description is as above. As to conditions: P. falciparum in erythrocytes, SYBR Green DNA, 72 h; series mostly up to 28.7 µM. The procedure, abridged:
as §1

In a further assay the test system is FAB9. Described as above. As to conditions: P. falciparum in erythrocytes, SYBR Green DNA, 72 h; series mostly up to 28.7 µM. The procedure, abridged: as §1
The target in assay [14] is Cytochrome P450 3A4 (Homo sapiens) (UniProt P08684). The experiment in a line: qHTS Assay for Activators of Cytochrome P450 3A4 (AID 885; active means well fitted curve in the direction sought with a large enough effect; an effect the other way counts as inactive or inconclusive; further: nearly all actives have a fitted effect of over 65% in size). As to conditions: recombinant CYP3A4, Luciferin-PPXE luminescence, 60 min; series mostly up to 57.1 µM. An outline of the steps:
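Activators are scored by enhanced luminescence from CYP3A4 conversion of luciferin-PPXE (25uM, equal to KM) to luciferin, after 60 min at RT with an NADPH-regenerating system.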

Assay [15] shares this target. The experiment in a line: qHTS Assay for Inhibitors and Substrates of Cytochrome P450 3A4 (AID 884; active means well fitted curve in the direction sought with a large enough effect; an effect the other way counts as inactive or inconclusive; further: on the % scale 0 is the no-effect control and ±100 the full control effect; nearly all actives have a fitted effect of over 50% in size). As to conditions: recombinant CYP3A4, Luciferin-PPXE luminescence; series mostly up to 57.1 µM. An outline of the steps:
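Luminescent readout of luciferin produced by CYP3A4 (20 nM) dealkylation of Luciferin-PPXE, 25 uM (its KM). NADPH-driven reaction ran 60 min at RT after 10 min compound preincubation; data scaled to 57 uM ketoconazole as 100% inhibition.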

The mark [16] stands for this setting: measured here: cell count channel max response.
Setting [17] is: measured here: lipid channel max response.

Experimental findings from PubChem BioAssay (NCATS) are described below.

Molecules are shown by their SMILES. “And” between values parts separate entries of the source, which are not always exact repeats. Equal values may be shown once. Records with an inconclusive call do not appear. A structure can be active in one record and inactive in another. The source made the active and inactive calls. Unless noted, the call rests on the fitted dose curve; in most records, active means well fitted curve in either direction with a large enough effect (not every such curve was filed as active); inconclusive means small, poorly fitted or top-dose-only effect, or another doubt; inactive means flat fitted curve, though single readings scatter.

Chain of 3',5'-cyclic-AMP phosphodiesterase 4B (Homo sapiens) (Q07343 whole entry, looked up): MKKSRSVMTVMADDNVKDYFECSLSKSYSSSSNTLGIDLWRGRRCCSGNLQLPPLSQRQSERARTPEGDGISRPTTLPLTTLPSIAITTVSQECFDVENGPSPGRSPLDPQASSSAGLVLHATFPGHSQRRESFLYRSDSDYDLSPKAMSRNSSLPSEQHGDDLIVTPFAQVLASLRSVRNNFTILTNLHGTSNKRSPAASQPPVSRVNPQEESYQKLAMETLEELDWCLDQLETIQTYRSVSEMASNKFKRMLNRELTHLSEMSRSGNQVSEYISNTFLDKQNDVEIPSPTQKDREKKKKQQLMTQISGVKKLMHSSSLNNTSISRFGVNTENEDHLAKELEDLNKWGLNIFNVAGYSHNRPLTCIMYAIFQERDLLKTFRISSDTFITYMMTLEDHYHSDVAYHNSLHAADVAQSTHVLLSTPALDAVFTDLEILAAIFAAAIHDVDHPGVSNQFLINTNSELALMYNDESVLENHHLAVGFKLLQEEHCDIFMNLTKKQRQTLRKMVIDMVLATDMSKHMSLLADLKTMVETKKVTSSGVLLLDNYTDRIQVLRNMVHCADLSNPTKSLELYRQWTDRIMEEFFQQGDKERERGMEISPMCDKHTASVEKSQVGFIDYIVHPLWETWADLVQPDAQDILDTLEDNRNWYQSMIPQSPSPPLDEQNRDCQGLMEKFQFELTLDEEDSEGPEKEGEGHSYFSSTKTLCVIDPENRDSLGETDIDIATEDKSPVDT
Chain of Glucocorticoid receptor (Homo sapiens) (P04150 whole entry, looked up): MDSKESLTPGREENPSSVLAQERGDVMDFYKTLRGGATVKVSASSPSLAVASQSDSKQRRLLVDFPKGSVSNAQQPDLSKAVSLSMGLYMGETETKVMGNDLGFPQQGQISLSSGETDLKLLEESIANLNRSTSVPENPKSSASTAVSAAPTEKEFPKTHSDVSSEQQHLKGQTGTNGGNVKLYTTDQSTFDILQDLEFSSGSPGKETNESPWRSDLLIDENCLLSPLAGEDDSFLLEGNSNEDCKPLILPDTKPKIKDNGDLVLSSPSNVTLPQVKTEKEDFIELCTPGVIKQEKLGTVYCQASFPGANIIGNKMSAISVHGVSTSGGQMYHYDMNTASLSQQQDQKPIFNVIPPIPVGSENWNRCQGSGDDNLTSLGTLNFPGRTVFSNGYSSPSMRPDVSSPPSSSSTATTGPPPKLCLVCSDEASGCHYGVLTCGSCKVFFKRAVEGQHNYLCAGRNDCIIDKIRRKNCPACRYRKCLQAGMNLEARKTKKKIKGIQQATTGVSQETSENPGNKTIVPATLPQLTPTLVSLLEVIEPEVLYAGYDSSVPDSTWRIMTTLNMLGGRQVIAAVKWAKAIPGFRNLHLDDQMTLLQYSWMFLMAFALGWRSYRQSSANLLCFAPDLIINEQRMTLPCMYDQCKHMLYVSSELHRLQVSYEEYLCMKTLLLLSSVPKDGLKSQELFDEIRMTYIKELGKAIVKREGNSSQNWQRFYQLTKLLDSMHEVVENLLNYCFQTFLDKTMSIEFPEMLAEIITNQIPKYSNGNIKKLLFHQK
Chain of Cytochrome P450 3A4 (Homo sapiens) (P08684 whole entry, looked up): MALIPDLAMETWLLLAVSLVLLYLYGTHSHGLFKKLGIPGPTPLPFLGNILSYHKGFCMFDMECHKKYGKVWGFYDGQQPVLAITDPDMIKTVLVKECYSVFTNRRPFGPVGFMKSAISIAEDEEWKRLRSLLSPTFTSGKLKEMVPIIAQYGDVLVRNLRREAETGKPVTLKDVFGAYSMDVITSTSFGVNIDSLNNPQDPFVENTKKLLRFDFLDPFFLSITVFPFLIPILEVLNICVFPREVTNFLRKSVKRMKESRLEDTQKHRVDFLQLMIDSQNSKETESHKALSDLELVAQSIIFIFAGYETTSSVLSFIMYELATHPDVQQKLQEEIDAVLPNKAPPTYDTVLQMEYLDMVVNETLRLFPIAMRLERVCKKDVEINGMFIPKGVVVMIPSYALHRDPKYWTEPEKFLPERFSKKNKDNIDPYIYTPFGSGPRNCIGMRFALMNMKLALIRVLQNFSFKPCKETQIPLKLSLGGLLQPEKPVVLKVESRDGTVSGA
Chain of Cytochrome P450 1A2 (Homo sapiens) (P05177 whole entry, looked up): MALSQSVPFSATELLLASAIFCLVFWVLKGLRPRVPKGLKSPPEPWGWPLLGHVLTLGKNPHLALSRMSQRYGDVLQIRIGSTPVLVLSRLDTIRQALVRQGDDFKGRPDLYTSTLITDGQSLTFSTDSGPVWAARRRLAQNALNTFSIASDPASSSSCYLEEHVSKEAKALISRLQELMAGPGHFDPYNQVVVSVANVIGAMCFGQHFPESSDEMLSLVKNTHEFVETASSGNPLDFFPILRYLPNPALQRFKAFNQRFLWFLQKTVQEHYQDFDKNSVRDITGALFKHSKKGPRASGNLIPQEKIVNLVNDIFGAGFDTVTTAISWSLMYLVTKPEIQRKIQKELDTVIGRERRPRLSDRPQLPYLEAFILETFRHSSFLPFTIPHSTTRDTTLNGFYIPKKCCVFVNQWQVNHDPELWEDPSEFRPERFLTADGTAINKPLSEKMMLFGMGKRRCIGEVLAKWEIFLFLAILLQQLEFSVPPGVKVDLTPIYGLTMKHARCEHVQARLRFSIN
Chain of Ubiquitin carboxyl-terminal hydrolase 1 (Homo sapiens) (O94782 whole entry, looked up): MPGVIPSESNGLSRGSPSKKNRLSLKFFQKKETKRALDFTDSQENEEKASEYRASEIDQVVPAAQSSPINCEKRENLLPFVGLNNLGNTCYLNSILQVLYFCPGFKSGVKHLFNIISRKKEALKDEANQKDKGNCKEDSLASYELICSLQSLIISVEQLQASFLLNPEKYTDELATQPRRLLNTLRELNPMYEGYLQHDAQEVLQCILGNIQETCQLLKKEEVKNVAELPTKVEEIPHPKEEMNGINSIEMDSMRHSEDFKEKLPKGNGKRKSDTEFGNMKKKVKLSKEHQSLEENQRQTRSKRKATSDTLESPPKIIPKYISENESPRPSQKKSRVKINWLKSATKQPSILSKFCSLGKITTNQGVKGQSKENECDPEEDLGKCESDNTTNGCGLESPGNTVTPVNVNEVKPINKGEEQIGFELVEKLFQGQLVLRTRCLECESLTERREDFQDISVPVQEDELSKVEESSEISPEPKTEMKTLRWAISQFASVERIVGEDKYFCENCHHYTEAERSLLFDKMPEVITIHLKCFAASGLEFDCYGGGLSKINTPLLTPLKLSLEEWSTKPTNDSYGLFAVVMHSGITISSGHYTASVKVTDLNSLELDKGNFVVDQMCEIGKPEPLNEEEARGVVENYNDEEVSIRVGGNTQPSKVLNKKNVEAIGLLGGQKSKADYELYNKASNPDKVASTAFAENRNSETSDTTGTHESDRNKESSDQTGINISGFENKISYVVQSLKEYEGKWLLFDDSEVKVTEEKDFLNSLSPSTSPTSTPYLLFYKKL
Chain of Luciferin 4-monooxygenase (Photinus pyralis) (P08659 whole entry, looked up): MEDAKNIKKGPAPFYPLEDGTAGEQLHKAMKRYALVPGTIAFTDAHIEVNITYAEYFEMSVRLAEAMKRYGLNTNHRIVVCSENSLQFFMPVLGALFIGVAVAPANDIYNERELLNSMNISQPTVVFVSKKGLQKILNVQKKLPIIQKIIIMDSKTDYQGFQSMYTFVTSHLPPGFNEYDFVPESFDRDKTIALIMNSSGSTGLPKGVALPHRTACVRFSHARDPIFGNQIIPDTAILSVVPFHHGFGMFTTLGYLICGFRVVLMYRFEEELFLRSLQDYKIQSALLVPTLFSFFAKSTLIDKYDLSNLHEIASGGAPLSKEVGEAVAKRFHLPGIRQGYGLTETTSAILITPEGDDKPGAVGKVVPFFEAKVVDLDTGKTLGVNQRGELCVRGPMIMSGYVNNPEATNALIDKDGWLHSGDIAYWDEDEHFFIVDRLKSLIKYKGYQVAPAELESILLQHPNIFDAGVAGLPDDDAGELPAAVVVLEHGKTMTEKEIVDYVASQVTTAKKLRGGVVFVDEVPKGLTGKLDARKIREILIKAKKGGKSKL

As for `C[N+]1(C)[C@@H]2CC[C@H]1CC(OC(=O)[C@@H](CO)c1ccccc1)C2` (some centres undefined), the result in [1], in [4] and in assay [7] was inactive. Moreover, the Potency entry (in [2]; in [8]; in assay [10]; in assay [11]; in assay [12]; in the assay with C2A) was “inactive” throughout. Also, the Potency entry in the assay with CP185 and with FAB9 was “inactive” each time. The activity change, negative = inhibition in assay [3] (at 17.2 µM (top of the series)) was -48.4% (active); in assay [3] (at 38 µM (top of the series)), -61.2% (active); in assay [9] (at 25.7 µM (top of the series)) it was -3.15% (inactive). Also, the Potency in assay [5] is > 46 µM (inactive) and > 20.6 µM (inactive); in [6], > 46 µM (inactive) and > 20.6 µM (inactive). Further, the max response in assay [9] (setting [16]) was -7.55%; in [9] (setting [17]), -13.1%. In addition, the results for the activity, negative = inhibition in assay [13] (parasite line A) and in assay [13] (parasite line B) were -5.22% (inactive) and 11.2% (inactive), respectively.

Turning to `c1ccc(N2CCC3(CCNCC3)CC2)cc1`, the result in assay [1], in assay [4] and in [7] was inactive. Besides, the Potency entry in [2] and in [8] was “inactive” throughout. In addition, the activity change, negative = inhibition in assay [3] (at 7.69 µM (top of the series)) is -12.2% (inactive); in [9] (at 57.5 µM (top of the series)), -3.07% (inactive). Further, the Potency in assay [6] is > 46 µM (inactive). Moreover, the max response in assay [9] (setting [16]) is -7.04%; in [9] (setting [17]) it was -8.78%.

With `CNC[C@H](O)c1ccc(O)cc1`, the result in assay [1], in [4] and in assay [7] was inactive. The Potency result (in assay [2]; in assay [8]; in [10]; in assay [11]; in assay [12]; in the assay on C2A) was “inactive” in each case. Besides, the Potency entry in the assay on CP185 and with FAB9 was “inactive” in each case. For the same compound, the activity change, negative = inhibition was -22.7% (inactive) in [3] (at 17.2 µM (top of the series)), 10.5% (inactive) in assay [3] (at 38 µM (top of the series)) and -0.0081% (inactive) in assay [9] (at 25.7 µM (top of the series)). In addition, the Potency in assay [5] is > 46 µM (inactive) and > 20.6 µM (inactive). Moreover, the values for the max response in [9] (setting [16]) and in assay [9] (setting [17]) were -14.8% and -11.6%, respectively. Besides, the activity, negative = inhibition in assay [13] (parasite line A) was 3.3% (inactive); in assay [13] (parasite line B) it was 13.2% (inactive).

On to `COc1ccc(NC(=O)N2CCC3(CC2)CCN(C(=O)Oc2ccccc2)CC3)cc1`, for which the result in [1] and in [4] was inactive. Moreover, the results for the activity change, negative = inhibition in assay [3] (at 7.69 µM (top of the series)) and in assay [9] (at 57.5 µM (top of the series)) were 5.41% (inactive) and -1.68% (inactive), respectively. The Potency in assay [6] is > 46 µM (inactive). In addition, in assay [8], the Potency result was “inactive”. Besides, the max response was -23.2% in assay [9] (setting [16]) and -21.9% in [9] (setting [17]).

In the case of `COc1ccc2c(c1OC)C(=O)O[C@H]2[C@H]1c2cc3c(cc2CCN1C)OCO3`, the result in assay [1], in [4] and in assay [7] was inactive. In [2], the Potency was 25.1 µM (active) and inactive and 31.6 µM (active). Moreover, the values for the activity change, negative = inhibition in [3] (at 17.2 µM (top of the series)), in [3] (at 38 µM (top of the series)) and in assay [9] (at 25.7 µM (top of the series)) were -1.79% (inactive), 9.14% (inactive) and 3% (inactive), respectively. The Potency result in [8], in [14] and in [10] was “inactive” throughout. The results for the max response in [9] (setting [16]) and in assay [9] (setting [17]) were -6.69% and -2.42%, respectively.

Regarding `C[C@]12CC[C@H](O)C[C@@H]1CC[C@H]1[C@H]2CC[C@]2(C)C(=O)CC[C@@H]12`, the outcome in [1], in [4] and in assay [7] was inactive. For the same compound, the Potency entry in assay [2], in assay [8], in assay [15], in [14] and in assay [10] was “inactive” in each case. For the same compound, the activity change, negative = inhibition in assay [3] (at 17.2 µM (top of the series)) is 4.61% (inactive) and 4.01% (inactive) and -7.96% (inactive); in assay [3] (at 38 µM (top of the series)), 8.64% (inactive); in assay [9] (at 25.7 µM (top of the series)) it was -2.44% (inactive) and -2.6% (inactive) and -5.42% (inactive). Besides, the Potency in [5] was > 46 µM (inactive) and > 20.6 µM (inactive); in [6] it was > 46 µM (inactive) and > 20.6 µM (inactive). In addition, the max response was -9.77% and -5.73% and -17.9% in assay [9] (setting [16]); -12.1% and -8.44% and -22.6% in assay [9] (setting [17]).
